Bioassay records (PubChem)
In the library only some 12% were active in any assay of this set; here they are far more common.
JMJD2A Tudor inh = JMJD2A Tudor domain (human) inhibition; AID 504339; 390,000 tested, 4.4% active; AlphaScreen JMJD2A-Tudor / H3K4me3 peptide binding; O75164; Potency, µM (series often up to 114 µM), inactives show top-dose activity change, negative = inhibition, hits mostly inhibitors; also: % is scaled to controls: 0 for no effect and ±100 for the full control effect; nearly all actives have a fitted effect of over 50% in size
L3MBTL1 block = blocks human L3MBTL1; AlphaScreen L3MBTL1–H3K9me1 peptide binding; Q9Y468; Potency, µM (titrated, usually from 57.1 µM), inactives show top-dose activity, negative = inhibition, usual class: inhibitors; AID 485360; 230,000 tested, 0.66% active; also: % is scaled to controls: 0 for no effect and ±100 for the full control effect; nearly all actives have a fitted effect of over 60% in size
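Displacement of a biotinylated histone H3(1-15) peptide monomethylated at Lys9 (75 nM) from L3MBTL1 (50 nM) was measured by AlphaScreen after a 30 min room-temperature compound incubation; cefsulodin titration served as intraplate control.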
HP1b chromo inh = inhibitors of HP1-beta chromodomain binding to methylated histone tails; AID 540317; Potency, µM (series often up to 114 µM), inactives show top-dose activity change, negative = inhibition, most hits filed as inhibitors; 390,000 tested, 0.56% active; AlphaScreen HP1-beta / biotin-H3K9me3 peptide binding; also: nearly all actives have a fitted effect of over 70% in size
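AlphaScreen: HP1-beta (50 nM) preformed 30 min with biotin-H3(1-18)K9me3 peptide (50 nM) in PBS pH 7.4, 0.01% Tween-20. Compound added for 30 min at RT, then streptavidin donor/nickel chelate acceptor beads (10 ug/mL) for 30 min.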
BAZ2B block = BAZ2B (human) inhibition. AlphaScreen BAZ2B-H3K14Ac peptide displacement. Potency, µM (top dose mostly 114 µM), without a hit: at the top dose activity change, negative = inhibition, hits mostly inhibitors. 360,000 tested, 4.4% active. AID 504333; also: % is scaled to controls: 0 for no effect and ±100 for the full control effect; nearly all actives have a fitted effect of over 60% in size
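AlphaScreen displacement of biotin-H3(5-23)K14Ac peptide (50 nM final) from BAZ2B (50 nM final) in PBS pH 7.4, 0.01% Tween-20; complex preformed 30 min RT, then compounds (top 110 uM) 30 min RT, beads 20 min dark.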
Sfp inh = Sfp phosphopantetheinyl transferase inhibition | Q9F4F7 | Biochemical Sfp PPTase activity, qHTS | Potency, µM, without a hit: largest response in the series, negative = inhibition, most hits filed as inhibitors | 310,000 tested, 3.5% active;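 also: the enzyme is Sfp with the accession as filed and its product quenches rhodamine fluorescence; 0% = enzyme reaction without inhibitor and -100% = no enzyme wells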
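With Hepes-Na pH 7.6 buffer containing 10 mM MgCl2, Sfp (15 nM) modified BHQ-2-YbbR (12.5 uM) using rhodamine-CoA (5 uM). Two reads 30 minutes apart at 525/598 nm yielded each well's rate.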
G9a inh = blocks human histone lysine methyltransferase G9a; G9a H3K9 monomethylation, AlphaScreen, 2 h; Q96KQ7; 350,000 tested, 8.8% active; AID 504332; Potency, µM (titrated, usually from 102 µM), for the others: top-dose activity, negative = inhibition, usual class: inhibitors; also: % is scaled to controls: 0 for no effect and ±100 for the full control effect; nearly all actives have a fitted effect of over 75% in size
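G9a (20 nM) preincubated 15 min RT with compounds, then 500 nM biotinylated H3K9 peptide and 20 uM SAM added; 2 h RT reaction. Monomethyl-H3K9 product detected by AlphaScreen with anti-H3K9me1 antibody, streptavidin donor and anti-rabbit IgG acceptor beads.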
Starred values were filed as active, the others as inactive; ? = inconclusive; nt = no result shown; ! = not confirmed by another sample; [ ] = another dose, or the depositor's remark. Calls follow the shape of the dose curve; as a rule, active = well fitted curve in the direction sought with a large enough effect; inconclusive = small, poorly fitted or top-dose-only effect, or another doubt; inactive = no such curve, though single readings can be large; an effect the other way counts as inactive or inconclusive. Potency is read from the fitted curve at half-maximal effect.

SMILES	JMJD2A Tudor inh	L3MBTL1 block	HP1b chromo inh	BAZ2B block	Sfp inh	G9a inh
Cc1ccc(C)c(/C(O)=C2/C(=O)C(=O)N(CCN3CCOCC3)C2c2ccc(C)o2)c1 (centres undefined)	?	1%	35%	-13%	-18%	14µM*
CCOC(=O)c1cnc2ccc(OC)cc2c1Nc1ccc2c(c1)OCCO2	?	-25%	-16%	?	-10%	?
c1csc(-c2nnc(N3CCCCCC3)c3ccccc23)c1	1.3µM*	-2%	?	?	?	10µM*
Cc1cc(C)c2cc3c(N)c(C(=O)N4CCOCC4)sc3nc2c1	-14%[57.1 µM]	-1%	23%	-16%	?	8.9µM*
Cc1ccc(C(=O)Nc2ncc(C)s2)o1	-34%	nt	1%	-22%	-1%	-41%[59 µM]
CCNC(=O)CN1C(=O)NC(Cc2ccccc2)(Cc2ccccc2)C1=O	-6%	17%	2%	1%	19%	8%
CCC(=O)N/N=C/c1ccc(-c2ccc([N+](=O)[O-])cc2)o1	-6%	3%	0%	-4%	-7%	nt
CC(/C=C1\SC(=S)N(NC(=O)c2ccc(O)cc2)C1=O)=C\c1ccccc1	?	?	?	32µM*	50µM*	?
CCN1CCN(CCNC(=O)c2ccc(/C=C3/Sc4ccccc4N(Cc4cccc(Cl)c4)C3=O)cc2)CC1	22µM*	nt	?	-37%	50µM*	40µM*
O=C1C(CCCNC(=S)NCc2ccccc2)NC(=S)N1Cc1ccccc1 (centres undefined)	-31%	-9%	-3%	?	6%	50µM*
C[C@@H](O)[C@H]1C(=O)N2C(C(=O)O)=C(S[C@@H]3CN[C@H](CNS(N)(=O)=O)C3)[C@H](C)[C@H]12	nt	nt	nt	nt	-27%	?
Nc1ccn([C@@H]2O[C@H](CO)[C@@H](O)[C@H]2O)c(=O)n1	-17%	nt	50%	nt	-4%	nt
O=[N+]([O-])c1cc([N+](=O)[O-])c(Oc2cccc3ccccc23)cc1NN1CCCCC1	?	nt	-16%	nt	nt	nt
COc1cccc(/C=C(\C#N)c2nc3ccccc3c(=O)[nH]2)c1OC	-19%	nt	48%	0%	nt	5%[59 µM]
CC(C)C(C(=O)NCC1CCCO1)N(Cc1ccccc1)C(=O)CNS(=O)(=O)c1ccccc1 (centres undefined)	-9%	nt	29%	-1%	1%	10%
O=C(O)c1cccc(Nc2ccc([N+](=O)[O-])c3nonc23)c1	-12%	nt	?	?	2%	71µM*
CCOC(=O)c1c(-c2ccc(-c3ccccc3)cc2)csc1NC(=O)C1C2CCC(O2)C1C(=O)O (centres undefined)	-14%[57.1 µM]	1%	?	?	50µM*	nt
CC(Oc1ccc(F)cc1Br)c1nc2ccccc2c(=O)[nH]1 (centres undefined)	-9%	nt	-2%	-4%	12%	22%
O=C(Cc1cccc2ccccc12)Nc1ccc(O)cc1C(=O)O	-27%[57.1 µM]	nt	0%	-10%	1%	71µM*
C=CC1=C2C=C(C3CC3)N(CCCOC(C)C)C=C2C(=O)C(C)(OC(=O)c2ccco2)C1=O (centres undefined)	nt	nt	nt	nt	-26%	nt
Cc1ccc(OCC(O)CN2CCN(c3ccc(C)cc3)CC2)cc1 (centres undefined)	-24%	-5%	17%	-31%	5%	-17%
COc1ccc(C2=NN(c3nc(-c4ccccc4)c(CC(=O)O)s3)C(c3ccco3)C2)cc1 (centres undefined)	79µM*	32µM*	-14%	50µM*	14µM*	14µM*
Cc1ccc(S(=O)(=O)N2CCOCC2)cc1C(=O)NC(=S)N1CC(C)OC(C)C1 (centres undefined)	-6%	12%	22%	-2%	-23%	32µM*
O=C(Nc1nc(-c2ccccn2)cs1)c1ccc(Br)s1	?	nt	23%	35µM*	12%	50µM*
COc1ccc(N=NC2=C(O)CC(C)(C)CC2=O)cc1	-18%	-1%	9%	?	5%	nt
SMILES	JMJD2A Tudor inh	L3MBTL1 block	HP1b chromo inh	BAZ2B block	Sfp inh	G9a inh
COc1ccc(/C(O)=C2/C(=O)C(=O)N(c3ccccn3)C2c2ccc(F)cc2)cc1 (centres undefined)	-16%	nt	0%	-31%	27%	-14%
CCCCCc1nnc(NC(=O)c2cccc(S(=O)(=O)N3CCOCC3)c2)s1	-6%	8%	17%	8%	nt	5%[2.33 µM]
COc1cccc(/C=N/Nc2snc(SC)c2C#N)c1	-17%	0%	10%	-37%	56µM*	?
CC[C@H](C)[C@H](NC(=O)[C@H](Cc1ccc(O)cc1)NC(=O)[C@H](CCCNC(=N)N)NC(=O)[C@H](CCCNC(=N)N)NC(=O)[C@H](CC(C)C)NC(=O)[C@H](CCC(N)=O)NC(=O)[C@@H](NC(=O)[C@H](CCC(=O)O)NC(=O)[C@H](Cc1ccc(O)cc1)NC(=O)[C@H](CCC(N)=O)NC(=O)[C@H](C)NC(=O)[C@H](CCCNC(=N)N)NC(=O)[C@H](CCC(N)=O)NC(=O)[C@H](CCC(=O)O)NC(=O)[C@H](Cc1cnc[nH]1)NC(=O)[C@@H](NC(=O)[C@H](C)NC(=O)[C@H](Cc1ccc(O)cc1)NC(=O)[C@H](CC(=O)O)NC(=O)CNC(=O)[C@@H]1CCCN1C(=O)[C@H](Cc1ccc(O)cc1)NC(=O)[C@H](CCSC)NC(=O)[C@@H]1CCCN1C(=O)[C@H](CCC(=O)O)NC(=O)[C@H](CC(C)C)NC(=O)[C@@H]1CCCN1C(=O)[C@H](C)N)[C@@H](C)O)[C@@H](C)O)C(=O)N[C@@H](CC(N)=O)C(=O)N[C@H](C(=O)N[C@@H](CC(C)C)C(=O)N[C@H](C(=O)N[C@@H](CCCNC(=N)N)C(=O)N1CCC[C@H]1C(=O)N[C@@H](CCCNC(=N)N)C(=O)N[C@@H](Cc1ccc(O)cc1)C(N)=O)[C@@H](C)O)[C@@H](C)O	nt	nt	nt	nt	9%	nt
CCn1c(=O)c([N+](=O)[O-])c(NCCN(C)C)c2ccccc21	-11%	-4%	29%	-29%	3.5µM*	56µM*
C[n+]1ccc(/C=C/c2ccc(Br)cc2)cc1	-3%	2%	14%	56µM*	-2%	?
Cc1ccc(SCc2nc3ccccc3n2CC(=O)Nc2ccccc2)cc1	-3%	-2%	22%	1%	50µM*	46%[12.7 µM]
Cc1ccccc1OCC(=O)OCC(=O)Nc1ncc(Cl)c(C)c1Cl	?	?	5%	56µM*	nt	15%[2.33 µM]
CCOC(=O)N1CCN(Cc2nc3cc(NC(=O)CC(C)C)ccc3n2C(C)C)CC1	-20%	nt	7%	-5%	nt	-1%[59 µM]
CCOc1cc(C(=O)Nc2ccc(NC(=O)c3cc4ccccc4o3)c(OC)c2)cc(OCC)c1OCC	-9%	nt	20%	3%	nt	-28%[59 µM]
O=C(NCc1ccccn1)c1cccc(S(=O)(=O)NCc2ccccc2)c1	-13%	-4%	45%	56µM*	nt	15%
O=C(Nc1ccc([N+](=O)[O-])cc1Cl)c1cc(Br)ccc1O	?	nt	4%	nt	nt	nt
CC/C(C)=N/Nc1nc2c(c(=O)[nH]c(=O)n2C)n1CCc1ccccc1	-24%	-4%	-4%	-19%	?	56µM*
CCn1c(SCC(=O)Nc2cc(C)on2)nnc1-c1ccc(OC)cc1	-9%	-8%	22%	-1%	8%	9%
Cc1cc2n(n1)CCCN2C(=O)Nc1ccccc1F	-3%	nt	15%	0%[57.1 µM]	nt	-6%[59 µM]
CN(Cc1cccnc1)C(=O)CC1C(=O)NCCN1Cc1ccc(-c2ccccc2)cc1 (centres undefined)	-24%	nt	23%	nt	-9%	50µM*
CCCCn1c(SCC(=O)c2ccc3c(c2)OCCO3)nnc1-c1ccco1	-21%	-10%	21%	-26%	50µM*	?
COCCNCc1ccccc1	?	nt	-9%	-2%	13%	20%[59 µM]
CCOc1ccccc1NC(=O)CCc1c(C)nn(-c2ccc(N3CCCCC3)nn2)c1C	?	nt	26%	-17%	12%	-8%
COc1ccc(OC)c(NC(=O)CSc2nccn2-c2cc(C)cc(C)c2)c1	10µM*	nt	?	13µM*	nt	16µM*
Cc1[nH]n(-c2ccc(Cl)cc2)c(=O)c1C=Nc1ccc(S(=O)(=O)N2CCOCC2)cc1	-29%	-13%	-6%	-34%	23%	50µM*
